Sampled rows, rich in hits. Any-hit rate of the full collection: about 2.6%.
CRFBP-R2 block: blocks CRF-induced signaling of the CRF-BP/CRF-R2 complex | 350,000 tested, 0.59% active | inhibition, % at 11.8 µM | HEK293 CRF-R2/CRF-BP, CRF-induced calcium fluorescence;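 active = inhibition of the ligand-induced calcium signal above about 50% at the single tested concentration, limit read from the data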
IDE inh: inhibits human insulin-degrading enzyme in HEK cells; P14735; FAbetaB cleavage, fluorescence polarization; inhibition, % at 5.59 µM; 320,000 tested, 0.41% active; AID 434962;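 active = percent inhibition above the average of all tested compounds plus 3 SD, set per screening campaign, cut at about 16% in these data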;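 also: IDE supplied by intact live HEK cells; FP after avidin binding of uncleaved biotin substrate so inhibition keeps polarization high; 0% = DMSO wells and 100% = 60 µM reference IDE inhibitor Ii1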
IDE act: boosts human insulin-degrading enzyme activity in HEK cells. P14735. FAbeta-B cleavage, fluorescence polarization; 0% vehicle, 100% cell-free pure enzyme wells. activation, % at 5.96 µM. 340,000 tested, 0.073% active. AID 493087;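 active = activation above the mean of all tested compounds plus 3 SD, set per screening campaign, cut at about 17% in these data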
TPT1 inhibitor: blocks Candida albicans tRNA 2'-phosphotransferase; recombinant caTPT1, FP RNA substrate dephosphorylation; inhibition, % at 5 µM; 300,000 tested, 0.81% active;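 active = inhibition above the mean of all tested compounds plus 3 SD, set per screening campaign, cut at about 24% in these data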;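 also: plate controls were DMSO alone for no effect and ferristatin control at 100 nM for full effect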
Myeloid diff 2: myeloid differentiation induction; ER-HoxA9 myeloid progenitors, lysozyme-GFP differentiation, flow cytometry; 360,000 tested, 1% active; calls only at 10 µM; AID 624256;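 active = normalized GFP-positive differentiation at or above the plate's own cutoff, the solvent-only control mean plus 3 SD; inconclusive = no clear call, values can overlap the other calls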;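 also: cells exposed to compound for four days before flow analysis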
CRFR2-BP ag: agonists of human CRF-binding protein/CRF-R2 receptor complex. HEK293 CRF-R2/CRF-BP, calcium dye fluorescence (FLIPR); percent of saturating CRF peptide response. activation, % at 13.2 µM. 350,000 tested, 0.46% active;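 active = activation of at least 50%, plus an integration ratio under a set limit after plate pattern correction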;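 also: plate controls were neutral control wells without compound for no effect and CRF at EC100 for full effect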
An asterisk follows results filed as active; i = inactive; u = inconclusive; x = no result given; + = active, no number; ! = not confirmed by another sample.

SMILES | CRFBP-R2 block | IDE inh | IDE act | TPT1 inhibitor | Myeloid diff 2 | CRFR2-BP ag
Cc1ccc(C(=O)c2cc([N+](=O)[O-])ccc2N2CCCCC2)c(C)c1 | -130 | -3 | 2 | 0 | x | 133*
CCN(CC)C(=O)c1c[nH]c2ccc(S(=O)(=O)Nc3cc(C)cc(C)c3)cc2c1=O | -106 | -8 | -4 | -5 | i | 125*
Cc1ccccc1-c1n[nH]nc1C1=CC(=O)C[C@H](c2ccc(F)cc2)C1 | 6 | x | x | x | i | 0
CCOC(=O)C1CCN(c2cc3c(cc2NC(=O)c2cc(OC)ccc2Br)n(C)c(=O)n3C)CC1 | 72* | 2 | -2 | -5 | i | -6
C#CCOCCOCCOCCNc1nc(N2CCN(C(=O)CCCCCCCCCCNC(=O)Cn3cc(C[C@@H](C)O)nn3)CC2)nc(N2CCN(C(=O)CCCCCCCCCCNC(=O)[C@H](CCCCN)n3cc(C[C@@H](C)CC)nn3)CC2)n1 | -20 | -4 | 30* | 2 | i | 11
CCCC(NC(=O)C(C)Sc1nnnn1C1CC1)c1ccccc1 (centres undefined) | 4 | 7 | 1 | x | i | 0
CCOC(=O)C1(CC2CC2)CCN(C(=O)c2ocnc2C)CC1 | -2 | -12 | 1 | 2 | + | 0
Cc1ccc(S(=O)(=O)N2[C@@H](CO)CO[C@H]2CC(=O)c2cccs2)cc1 | x | x | x | x | i | x
COc1ccc(-c2noc(C(=O)NCc3ccccc3Cl)n2)cc1OC | 35 | -2 | -3 | -1 | i | 0
Cc1cc(C)cc(-n2c(C)cc(C(=S)N3CCOCC3)c2C)c1 | 57* | 2 | 6 | -4 | i | -2
Cn1nnnc1Sc1ncnc2scc(-c3ccccc3Cl)c12 | -1 | 8 | -3 | x | i | -4
COc1ccc(-n2c(=S)[nH]c3cc(C(=O)O)ccc3c2=O)cc1 | 24 | -1 | 5 | -3 | i | -1
CC(C)C[C@H]1CNC(=S)N1C[C@H]1CCCN1C[C@H](Cc1ccccc1)N1C[C@H](Cc2ccc(O)cc2)N(CC2CCCCC2)C1=S | x | x | x | x | + | x
Cc1nc(CNS(=O)(=O)c2ccc3ccccc3c2)cs1 | 65* | 0 | 2 | -3 | i | -2
O=C(c1nc2n(n1)C(c1ccc(Cl)cc1)C=C(c1ccccc1)N2)N1CCOCC1 (centres undefined) | -7 | 0 | -2 | -20 | i | 97*
Cn1nc(-c2ccccc2)c(C(O)c2ccc(Cl)cc2)c1Cl (centres undefined) | 0 | 2 | 5 | 1 | i | -1
CCOP(=O)(OCC)/C(C#N)=C/c1cc(OC)ccc1OC | 11 | x | 1 | x | i | -2
O=C1CC(c2cccc(F)c2)SC(N(c2ccccc2)c2ccccc2)=N1 (centres undefined) | 85* | -4 | 0 | -2 | i | -1
COc1ccc(Cl)cc1C(=O)Nc1cccnc1Cl | 3 | -4 | 1 | -1 | i | 2
CCc1ccc(/C([O-])=C(/C(=S)NCCN2CCOCC2)[n+]2ccccc2)cc1 | 4 | 3 | 4 | -3 | i | 0
COc1ccc(Oc2nccc(-c3ccccc3)c2C#N)cc1 | 71* | 9 | 3 | 5 | i | 0
O=[N+]([O-])c1ccc(C=NNc2ccccc2)cc1 | -30 | x | 5 | x | i | 8
C#CCOCCOCCOCCNc1nc(N2CCN(C(=O)CCCCCCCCCCNC(=O)[C@H]([C@@H](C)CC)n3cc(CCCCN=C(N)N)nn3)CC2)nc(N2CCN(C(=O)CCCCCCCCCCNC(=O)[C@H](CCCCN)n3cc(C[C@@H](C)CC)nn3)CC2)n1 | x | -6 | x | 0 | x | x
C=CC#CC1(O)CC(C)N(C)CC1C (centres undefined) | -11 | 7 | 6 | 1 | i | 4
Nc1ccccc1Nc1cc(-c2ccccc2)[nH]n1 | -8 | x | 3 | x | + | 4
SMILES | CRFBP-R2 block | IDE inh | IDE act | TPT1 inhibitor | Myeloid diff 2 | CRFR2-BP ag
Cc1ccc(CNC(=O)C2CCCN(S(=O)(=O)N3CCC(C)CC3)C2)cc1 (centres undefined) | 3 | -5 | -1 | 0 | i | 1
COc1ccccc1C(CNC(=O)c1ccc(C)c(S(=O)(=O)N2CCCCC2)c1)N1CCCC1 (centres undefined) | 5 | x | -6 | x | i | 2
O=C(C1CCN(C2CCN(CC3CC=CCC3)CC2)CC1)N1CCOCC1 (centres undefined) | 86* | 5 | 4 | -3 | i | 1
COc1ccc(Cc2nc(-c3ccc(Cl)cc3)no2)cc1 | 50* | -1 | 5 | -5 | i | -1
Cc1nc2ccc(NS(=O)(=O)c3ccc4c(c3)OCCO4)cc2s1 | 3 | 2 | 2 | -7 | + | 1
O=C1CCC(=O)N1c1nc2n(n1)C(c1ccccc1)C=C(c1ccc(Br)cc1)N2 (centres undefined) | -8 | 6 | -9 | -10 | i | 9
COc1ccc(CNC(=O)CN(C)S(=O)(=O)c2ccc3c(c2)n(C)c(=O)c(=O)n3C)cc1 | 69* | 4 | 2 | -6 | i | -1
CCOC(=O)C1=C(C)OC(N)=C(C#N)C1c1ccc(C)o1 (centres undefined) | -9 | 0 | -3 | 1 | i | -2
O=C(NCCCN1CCOCC1)c1ccc(Sc2ccc(Br)cc2)c([N+](=O)[O-])c1 | 32 | 1 | -3 | -2 | + | -3
COC(=O)C1=C(C)N(CC2CC2)C(=NCc2cccc(C(F)(F)F)c2)N[C@H]1c1ccccc1 | -7 | 0 | 2 | x | + | 3
CC1(C)c2[nH]c3ccccc3c2C[C@H]2C(=O)N(Cc3ccccc3)C(=O)N21 | 60* | 11 | 2 | -1 | i | 0
N#Cc1cccc(NC(=O)Nc2cccs2)c1 | 108* | 5 | 2 | -2 | i | 8
CCOC(=O)c1c(Cc2ccccc2)c[nH]c1C | 15 | -5 | 2 | 3 | i | -1
Cc1ccc(N2C(=O)CCC(C(=O)O)C2c2cccs2)cc1 (centres undefined) | 1 | -1 | -5 | 3 | i | -1
Cc1cc2ncc(-c3cccc(Cl)c3)cn2n1 | -1 | -4 | -3 | -2 | i | 0
O=[N+]([O-])c1ccc(NCc2ccc3c(c2)OCO3)cc1 | 4 | -3 | 4 | 0 | i | -1
CCN(CC)C(=O)c1cccc(-c2csc(C(O)c3cccc(Cl)c3)n2)c1 (centres undefined) | x | x | x | x | i | x
COc1cccc(O)c1CN1CCC(n2nccc2NC(=O)c2ccc3c(c2)OCO3)CC1 | -10 | 3 | 2 | 0 | i | -1
COc1ccc(S(=O)(=O)N2CCN(C(=O)CCSc3ccccc3)CC2)cc1 | 4 | 2 | 1 | x | i | 1
COc1cc2c(cc1OC)/C(=C/C(=O)c1ccc(OC)c([N+](=O)[O-])c1)NCC2 | 57* | x | -2 | x | i | 0
Cc1ccc(SCc2cc(=O)[nH]c(SCC(=O)Nc3cc(Cl)ccc3Cl)n2)cc1 | 68* | 5 | -3 | -6 | i | 0
Cc1cc(F)ccc1S(=O)(=O)Nc1nc2ccccc2nc1Cl | 21 | 1 | 5 | 0 | i | -1
O=C(CN1CCN(CN2C(=O)NC3(CCCCCC3)C2=O)CC1)Nc1ccc(F)cc1 | 4 | -2 | 19* | x | i | 0
COC(=O)c1ccc(CN2[C@H](C(=O)OC)C[C@@]3(O)[C@@H](O)[C@@H](O)[C@@H](O)C[C@@H]23)cc1 | 8 | 4 | 6 | -1 | i | -1
